# Measurements as given in PubChem BioAssay.
# The source made the active and inactive calls. No rule for the calls is given here.
# Target: Pantothenate synthetase (Mycobacterium tuberculosis (strain ATCC 25618 / H37Rv)) (UniProt P9WIL5)
# Assay: Recombinant Mtb pantothenate synthetase (PanC) inhibitors, coupled enzyme, confirmatory (AID 375);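 also: 0% = full reaction with vehicle and 100% = no enzyme background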
# Settings: coupled enzyme assay; at 10 µM, active compounds read high
# Chain of Pantothenate synthetase (Mycobacterium tuberculosis (strain ATCC 25618 / H37Rv)) (P9WIL5 whole entry, looked up): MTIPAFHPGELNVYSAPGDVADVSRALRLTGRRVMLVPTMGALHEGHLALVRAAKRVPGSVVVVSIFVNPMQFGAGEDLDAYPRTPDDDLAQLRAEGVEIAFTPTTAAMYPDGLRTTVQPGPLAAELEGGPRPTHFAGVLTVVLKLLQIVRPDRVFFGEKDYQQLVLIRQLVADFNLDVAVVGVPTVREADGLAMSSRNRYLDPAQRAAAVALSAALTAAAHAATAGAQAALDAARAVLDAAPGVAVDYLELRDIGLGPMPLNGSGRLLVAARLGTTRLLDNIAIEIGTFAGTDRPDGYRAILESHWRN
row,SMILES,inhibition
1,COc1ccccc1C1C(C(C)=O)=C(O)C(=O)N1CCc1ccccc1 (stereo not given),8% (inactive)
2,Cc1ccc2[nH]c(=O)c(CN(CCCO)S(=O)(=O)c3c(C)ccc4nsnc34)cc2c1,6% (inactive)
3,COCCn1c(SCC(=O)Nc2cccc(OC)c2)nnc1-c1ccc(Cl)cc1,3% (inactive)
4,CCc1nnc(NC(=O)CCC(=O)Nc2ccccc2)s1,4% (inactive)
5,COc1ccc(N2C(=O)c3cccc4cccc(c34)C2=O)nn1,0% (inactive)
6,CC(C)(C)OC(=O)N1CCCC1C(=O)N1CCc2ccccc21 (stereo not given),0% (inactive)
7,CCOC(=O)c1[nH]c(C)c(C(=O)N2CCN(c3ccc(F)cc3)CC2)c1C,0% (inactive)
8,CCn1c(SCC(=O)NC)nnc1C(C)C,2% (inactive)
9,CCOc1ncccc1C(=O)OCC(=O)Nc1ncc(C(F)(F)F)cc1Cl,1% (inactive)
10,Cn1c(SCC(=O)Nc2cccc3ccccc23)nc(O)cc1=O,0% (inactive)
11,Cc1ccc(CN2C(=O)CCC2C(=O)NC2CCCC2)cc1 (stereo not given),0% (inactive)
12,Cc1cc2ncn(C(=O)c3c(-c4ccccc4)noc3C)c2cc1C,5% (inactive)
13,CCCCSc1cc(C)nc2ncnn12,0% (inactive)
14,CC1CCCCN1C(=O)Cn1nnc(-c2cccnc2)n1 (stereo not given),0% (inactive)
15,COc1ccc(OC)c(C2=NOC(C(=O)Nc3cc(C)nn3-c3ccccc3)C2)c1 (stereo not given),0% (inactive)
16,CC1(C)S[C@@H]2[C@H](NC(=O)C(C(=O)O)c3ccccc3)C(=O)N2[C@H]1C(=O)O (stereo not given in full),0% (inactive)
17,Cc1ccnc(SCCn2c(N3CCN(Cc4ccccc4)CC3)nc3c2c(=O)[nH]c(=O)n3C)n1,0% (inactive)
18,Cc1ccc(-c2noc(-c3ccccc3C(=O)NCC3CCCO3)n2)cc1 (stereo not given),6% (inactive)
19,CC(C)OC(=O)CSc1nnc(-c2cccnc2)n1Cc1ccccc1,3% (inactive)
20,CCC(C)n1[nH]c(=O)c2c(C)cc(C)nc21 (stereo not given),0% (inactive)

row,SMILES,inhibition
1,CC(C)CN1C(=O)c2ccc(C(=O)Nc3nccs3)cc2C1=O,0% (inactive)
2,O=C(Nc1ccc2c(c1)OCCO2)c1cnc2n(c1=O)CCS2,0% (inactive)
3,CC(C)(C)NC(=O)C(c1ccco1)N(C(=O)Cn1nnc(-c2ccc(F)cc2)n1)c1ccccc1F (stereo not given),5% (inactive)
4,Cc1ccc2occ(CN3CCN(c4ccccc4)CC3)c(=O)c2c1,0% (inactive)
5,COc1ccc(-c2cc(C(=O)NCc3ccc(Cl)cc3)no2)cc1OC,0% (inactive)
6,Cc1cccc(NC(=O)c2cc3ccccc3o2)c1,5% (inactive)
7,O=S(=O)(NC1CCCC1)c1ccc(S(=O)(=O)N2CCc3ccccc32)cc1,0% (inactive)
8,O=C(CSc1nnc2ccccn12)NCCN1C(=O)CSC1=O,0% (inactive)
9,CCOC(=O)c1[nH]c(=O)c2ccccc2c1O,0% (inactive)
10,CSc1cccc(NC(=O)CN(C)S(=O)(=O)c2ccccc2)c1,0% (inactive)
11,COC(=O)c1c(NC(=O)c2ccc(S(=O)(=O)N3CCOCC3)cc2)sc2c1CCN(C)C2,0% (inactive)
12,C[C@]12C[C@H](O)[C@H]3[C@@H](CCC4=CC(=O)CC[C@@]43C)[C@@H]1CC[C@@H]2C(=O)CO,0% (inactive)
13,CC(C)COc1ccc(C(=O)OCCN2CCOCC2)cc1,1% (inactive)
14,O=C(CCC(=O)c1cccs1)NCc1ccccc1,0% (inactive)
15,CCCn1nc(CC(=O)O)c2ccccc2c1=O,0% (inactive)
16,COCCn1c(C)c(C(=O)O)sc1=S,6% (inactive)
17,O=C(COc1ccc(Cl)cc1)NCc1nnc(SCC(=O)Nc2ccc3c(c2)OCCO3)o1,3% (inactive)
18,Nc1nonc1NC(=O)CSc1nc2ccccc2s1,0% (inactive)
19,Cc1ccc(NC(=O)c2ccccc2O)cc1,1% (inactive)
20,CCCC(CCC)n1[nH]c(=O)c2c(C)cc(C)nc21,0% (inactive)
